Experimental findings from PubChem BioAssay (NCI) are described below.

SMILES strings stand for the structures. This is part of a sample that, as a whole, favours compounds with a hit. Of some 83,000 tested, about 20% had one in any assay.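 Each cell line was grown in a 96-well plate and treated with one concentration of compound for 48 hours. Values below 10 were considered active.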 Values without a mark were called inactive. Activity calls are given as the source filed them.

This assay relates to A549/ATCC NSCLC. Briefly: NCI-60 one-dose screen, 48 h (100 = growth as untreated, 0 = no growth, -100 = all killed). The following applies: 10 µM unless noted.
In the case of `C=C(C)[C@@H]1CC[C@]2(CNCCO)CC[C@]3(C)[C@H](CC[C@@H]4[C@@]5(C)CCC(N)[C@@](C)(CO)[C@@H]5CC[C@]43C)[C@@H]12` (some centres undefined), the growth was -33.5% (active).

In the case of `O=S(=O)(NCCNc1cc(-c2c(-c3cccc(O)c3)nc3sccn23)ccn1)c1ccc(Cl)cc1`, the growth is 57.6%.

`CC(C)(C)Nc1c(-c2c3ccccc3cc3ccccc23)nc2ccccn12`: the growth is 49.4%.

As to `CN(C)CCOC(=O)Nc1ccc(Cl)cc1`, the growth is 94.7%.

As to `CCOc1ccc(-c2nc3ccc(-c4nc5ccc(N6CCN(C)CC6)cc5[nH]4)cc3[nH]2)cc1OCC`, the growth is 79.2%.

Consider `N[C@H]1CCC[C@@H]1NCCCCN1C(=O)c2cccc3cccc(c23)C1=O`, for which the growth is 53.3%.

Consider `COc1ccc(/C=C(\C#N)n2nnc3cc(F)c(F)cc32)c(OC)c1OC`, for which the growth was 84.2%.

As to `COc1cc2ccccc2cc1C(=O)NC(=S)Nc1ccc(-c2nc3ccccc3[nH]2)cc1`, the growth was 92.1%.

On to `Cc1ccc(/C=C(\C#N)n2nnc3cc(Cl)c(Cl)cc32)cc1`, for which the growth was 38.8%.

With `CC(C)(O)c1cccc(F)c1`, the growth is 104%.

Consider `O=C1Nc2ccc(Cl)cc2/C1=N/N=C/c1c[nH]c2ccccc12`, for which the growth is 87.2%.

Regarding `N#Cc1c(-c2ccccc2)nc(SCC2CO2)nc1N1CCOCC1` (centres undefined), the growth is 83.8%.

Regarding `COc1cc2c(cc1OC)-c1ccc3cc4c(cc3c1N(CCCN(C)C)C2)OCO4`, the growth is 20.2%.

`C=C1C(=O)O[C@H]2[C@H]1CC/C(Cn1cc(CNCCc3c[nH]c4ccc(Cl)cc34)nn1)=C\CC[C@@]1(C)O[C@@H]21`: the growth is 84.1%.

For the compound `C#CC[C@H](N)C(=O)O`, the growth was 99% [20 µM].

As to `O=C(Oc1ccc([N+](=O)[O-])cc1)c1ccc(CBr)cc1`, the growth is 97.9%.

Regarding `OC(CBr)c1ccnc2ccccc12` (centres undefined), the growth is 96.3%.

As for `CCCNCC(=O)Nc1ccc(C(=O)OC(C)(C)CC)cc1`, the growth is 97.1%.

Turning to `CC(=O)c1cc2c(o1)C(=O)c1ccccc1C2=O`, the growth is -44.4% (active).

Turning to `CS(=O)(=O)c1ccc(-c2[nH]c3ccc(F)cc3c2/C=N/NC(N)=S)cc1`, the growth is 18.4%.

On to `CC(C)c1ccc(C(=O)OC(=O)c2ccc(C(C)C)cc2)cc1`, for which the growth was 103%.

With `N=C(N)c1ccc(-c2ccc(-c3ccc(Cl)c(Cl)c3)o2)nc1`, the growth was -35.2% (active).

As to `N#C/C=C(\c1ccc([N+](=O)[O-])cc1)n1nnc2cc(Cl)c(Cl)cc21`, the growth was 53.2%.

As to `CS(=O)(=O)c1ccc(-c2nc3cc(Cl)ccc3n2CC(=O)NO)cc1`, the growth is 94.1%.

On to `CC(=O)Nc1cccc(C2=CC(c3ccc(C)cc3)n3ncnc3N2)c1` (centres undefined), for which the growth was 108%.

On to `CCn1c(Sc2nnc(NC(=O)CCN3CCCC3)s2)nc2c1c(=O)n(C)c(=O)n2C`, for which the growth was 99.3%.

On to `N#Cc1c(NC(=O)c2cccc(C(F)(F)F)c2)sc2c1CCC(=O)C2`, for which the growth was 14.6%.

Consider `CC(C)(C)c1ccc(C(=O)Nc2sc3c(c2C(N)=O)CCC(=O)C3)cc1`, for which the growth is 15.1%.

On to `CCOC(=O)c1c(C)nc2c(c1N)/C(=C/c1cc(OC)c(OC)c(OC)c1)C(=O)N2c1ccc(OC)cc1`, for which the growth is 88.8%.

Take `Nc1nc(Nc2ccc(Cl)cc2)nn1S(=O)(=O)c1ccc(-c2ccc(F)cc2)cc1`: the growth was 71.9%.

In the case of `CCNCCNc1cc(-c2ccc(C(F)(F)F)cc2)c(C#N)c2nc3cc(Cl)c(Cl)cc3n12`, the growth was -88.4% (active).

For `C=CCN1C(=O)[C@]2(SC1=S)[C@H](c1cccc(Cl)c1)CN(C)[C@]21C(=O)NC2C=CC(Cl)=C[C@H]21` (some centres undefined), the growth was 41.9%.

In the case of `O=C(/C=C/C12c3ccccc3C(c3ccccc31)C1C(=O)N(c3ccccc3)C(=O)C12)c1ccccc1` (centres undefined), the growth was 20.5%.

For the compound `O=S(=O)(Nc1ccsc1-c1nc(-c2ccccc2)no1)c1cc(Cl)cc(Cl)c1`, the growth was 90%.

In the case of `CNC1(C#N)CCN(Cc2ccccc2)CC1`, the growth is 98.1%.

In the case of `COc1cc2cc(Oc3ccc(NC(=O)Nc4cc(C(F)(F)F)cc(C(F)(F)F)c4)cc3)c(C)nc2cc1OCCN1CCCCC1`, the growth was -64.9% (active).

On to `CC(C)n1nc(C#Cc2cccc3cc(-c4cccc(C(F)(F)F)c4)ncc23)c2c(N)ncnc21`, for which the growth was 44.4%.

For `N[C@@H]1CCC[C@H]1NCCCCN1C(=O)c2cccc3cccc(c23)C1=O`, the growth is 67.4%.

For the compound `CCN(CC)CCOC(=O)N1c2ccccc2Sc2ccccc21`, the growth is 88.9%.
